# In PubChem BioAssay:
# Several values for one entry are separate records, joined by “and”; a condition that tells them apart may be missing. Identical values can stand only once.
# Target: Focal adhesion kinase 1 (Homo sapiens) (UniProt Q05397)
# Test: PTK2 protein binding on printed compound slides – biochemical, small-molecule microarray, 635/667 nm fluorescence, BSA, DTT, primary screen (AID 1130);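 note: composite of spot emission at 667 nm and signal to noise over triplicate slides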
# Conditions: 635 nm fluorescence, higher = more signal
# Sequence of Focal adhesion kinase 1 (Homo sapiens) (Q05397 whole entry, looked up): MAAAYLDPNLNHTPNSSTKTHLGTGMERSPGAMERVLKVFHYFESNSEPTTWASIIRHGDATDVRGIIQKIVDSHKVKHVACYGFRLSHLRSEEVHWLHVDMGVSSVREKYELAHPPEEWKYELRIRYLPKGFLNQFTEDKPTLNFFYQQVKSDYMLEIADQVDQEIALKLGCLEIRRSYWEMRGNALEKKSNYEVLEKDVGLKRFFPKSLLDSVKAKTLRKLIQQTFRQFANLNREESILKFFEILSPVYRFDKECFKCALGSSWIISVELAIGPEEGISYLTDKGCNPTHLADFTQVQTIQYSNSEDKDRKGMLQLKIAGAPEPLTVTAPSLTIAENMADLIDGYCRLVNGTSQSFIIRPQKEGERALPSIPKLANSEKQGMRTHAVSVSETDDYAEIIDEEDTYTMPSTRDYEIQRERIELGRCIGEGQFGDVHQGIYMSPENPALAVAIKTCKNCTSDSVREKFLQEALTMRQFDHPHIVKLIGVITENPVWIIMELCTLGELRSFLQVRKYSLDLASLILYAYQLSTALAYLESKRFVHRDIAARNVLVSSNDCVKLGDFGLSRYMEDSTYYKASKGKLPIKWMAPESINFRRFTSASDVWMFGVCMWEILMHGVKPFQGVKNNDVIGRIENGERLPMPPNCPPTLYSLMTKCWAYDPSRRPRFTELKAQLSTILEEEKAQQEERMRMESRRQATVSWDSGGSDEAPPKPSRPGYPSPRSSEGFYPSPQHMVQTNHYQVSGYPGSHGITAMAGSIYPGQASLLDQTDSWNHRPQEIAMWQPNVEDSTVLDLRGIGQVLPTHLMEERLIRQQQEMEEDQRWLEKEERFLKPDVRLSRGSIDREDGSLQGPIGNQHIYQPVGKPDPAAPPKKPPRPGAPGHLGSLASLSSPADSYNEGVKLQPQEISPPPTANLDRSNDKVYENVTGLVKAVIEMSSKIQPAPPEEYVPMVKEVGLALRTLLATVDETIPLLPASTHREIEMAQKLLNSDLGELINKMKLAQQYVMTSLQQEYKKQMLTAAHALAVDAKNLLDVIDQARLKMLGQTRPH
row,SMILES,composite z-score
1,CC(C)=NOC[C@@H](O)COCc1ccco1,-0.395
2,COC(=O)C1=C(C)N(Cc2ccccc2)C2=C(C(C)=O)C[C@@](O)(C(=O)OC)C(=O)N2[C@@H]1c1ccccc1,0.271 and -0.209
3,COC(=O)[C@@]1(Cc2ccc(OC)cc2)[C@H]2c3cc(C(=O)N(C)C)n(Cc4ccc(O)c(OC)c4)c3C[C@H]2CN1C(=O)c1ccccc1,0.529 and 0.379
4,C=CC[C@H](O)c1ccc(OCCO)cc1,-1.14 and -0.38
5,CC(C)=NO[C@@H](C)c1cc(-c2c(C)cc(C)cc2C)no1,0.0218
6,C[N+](C)(C)CCCCNC(=O)[C@H]1C[C@H]2C(=O)N[C@@H](CCCC[N+](C)(C)C)C(=O)N2[C@H]1c1ccc(O)cc1,0.267 and -0.478
7,C[C@@]1([C@@H](NC(=O)Cc2ccccc2)c2ccc(-c3ccccc3)cc2)C[C@H]1C1CCCCC1,0.284 and 0.0485 and 0.83
8,CCN1C(=O)[C@H]2[C@H]3[C@H](O)[C@H](O)CC(=NOC)[C@@H]3CC[C@H]2C1=O,-0.384
9,O=C1NC(=O)C2C1C=CC(C(O)c1ccc([N+](=O)[O-])cc1)N2Nc1ccc(Cl)cc1Cl (stereo not given),0.649 and 0.342
10,C=C[C@H](C)[C@@H](O)c1ccc(OCCO)cc1,-0.996 and -0.139
11,CC(C)CON=C1C[C@@H](O)[C@@H](O)[C@@H]2[C@@H]3C(=O)N(c4cccc(Oc5ccccc5)c4)C(=O)[C@@H]3CC[C@H]12,-0.195
12,CO[C@H]1COC(=O)CC=C[C@@H](C)COC(=O)[C@H](CCSC)NC(=O)CC=C[C@@H]1C,0.285 and -0.776
13,C=C[C@@H](OC)[C@H](O)c1ccc(OCCO)cc1,0.005 and -0.754
14,CCOC(=O)c1ccc(NC(=O)O[C@H]2[C@H](OC(=O)Nc3ccccc3)[C@@H](OC(=O)Nc3ccccc3)[C@@H](OC)O[C@@H]2CO)cc1,1.78 and 0.545
15,C=CCN(C(=O)C(c1cccs1)N(CCOCCO)C(=O)/C=C\C(=O)O)c1ccc(OC)cc1 (stereo not given),-0.303 and -0.67
16,C#CCN1C(/C=C/c2ccccc2)C(=O)OC[C@H]1c1ccccc1 (stereo not given in full),0.0124 and 0.142
17,CO[C@@H]1COC(=O)CC=C[C@H](C)COC(=O)[C@H](C)NC(=O)CC=C[C@H]1C,-0.0308
18,Cc1cc2c(nc1C)CCCN2CC(O)CN1CCCc2nc(-c3ccc(Br)cc3)ccc21 (stereo not given),1.08 and 1.26

row,SMILES,composite z-score
1,C=CCN(CCCCC)C(=O)C(c1cccs1)N(CCOCCO)C(=O)/C=C\C(=O)O (stereo not given),-0.759 and 0.926
2,COc1ccc(-c2ccc3c(n2)CCCN3CC(O)CN2CCCc3nc(-c4ccc(Br)cc4)ccc32)cc1 (stereo not given),0.665 and 0.748
3,C=C[C@H](OC)[C@@H](O)c1ccc(OCCO)cc1,-0.86 and 0.0202
4,C=CCN(C(=O)C1N(CCCCCCO)C(=O)C2C(C(=O)O)C3C=CC21O3)c1ccc(OC)cc1 (stereo not given),0.85 and -0.212
5,O=C1C[C@]2(c3ccc([N+](=O)[O-])cc3)C(=O)N(Cc3ccccc3)c3cc(CO)ccc3[C@H]2N1C1CCCCC1,0.152 and 0.0229
6,C=CCN(C(=O)C1N(c2c(Cl)cccc2CO)C(=O)C2C(C(=O)O)C3C=CC21O3)c1ccc(OC)cc1 (stereo not given),-0.542 and -1.13
7,C=CCN(C(=O)C1N(CCOCCO)C(=O)C2C(C(=O)O)C3C=CC21O3)C(C)(C)C (stereo not given),-0.324 and -0.708
8,COC(=O)C1=C2N(Cc3ccccc3)C(C)=C(C(=O)OC)[C@@H](c3ccccc3)N2C(=O)[C@](O)(C(=O)OC)C1,0.268 and -0.172
9,O=c1n(-c2ccccc2)c(=O)n2n1CC[C@@H]1C(=NOC[C@@H](O)COCc3ccco3)[C@H]3O[C@H]3[C@@H](O)[C@@H]12,0.828 and -0.367
10,CC(CO)N1C(=O)[C@@H]2C3C(=O)OCCC=C[C@H]3OC23C=CCN(c2ccc(Cl)cc2)C(=O)[C@@H]13 (stereo not given in full),1.69 and 0.156
11,CC(C)[Si]1(C(C)C)OCc2cc(CCCc3cc4c(c(CCc5ccccc5)n3)[Si](C(C)C)(C(C)C)OC4)nc(CCc3ccccc3)c21,-0.293 and -0.0124
12,C=CCN(Cc1ccccc1)C(=O)C1N(CCOCCO)C(=O)C2C(C(=O)O)C3C=CC21O3 (stereo not given),-1.29 and -0.708
13,C[N+](C)(C)CCCCCCNC(=O)[C@H]1C[C@H]2C(=O)N[C@@H](CCCC[N+](C)(C)C)C(=O)N2[C@H]1c1cccc(OCCO)c1,-0.063 and 0.0884
14,CCCCCN1CC=CC23O[C@@H]4C=CCCOC(=O)C4[C@H]2C(=O)N(C(C)CO)[C@@H]3C1=O (stereo not given in full),-0.0918 and 0.206
15,O=C1[C@H]2[C@H]3[C@H](O)[C@H](O)CC(=NOCc4ccccc4)[C@H]3CC[C@H]2C(=O)N1Cc1ccccc1,-0.0933
16,CO[C@H]1COC(=O)CC=C[C@H](C)[C@H](OC)COC(=O)[C@@H](C)COC(=O)CC=C[C@@H]1C,0.445 and -0.105
17,CN1C(=O)C2CC=C([C@H]3Oc4ccccc4S(=O)(=O)N4CCC[C@@H]34)CC2C1=O (stereo not given in full),0.285 and 0.14
